# Screening data (PubChem)
# D2 ag-1 = activates the human D2 dopamine receptor; P14416; DiscoveRx PathHunter D2 beta-arrestin, luminescence, 90 min; 100% = 57 uM dopamine signal; activation, % (test concentration not listed); hit rate 0.084% among 360,000; in the data active = activation above about 40%; inconclusive = between about 15% and that limit
#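 DiscoveRx PathHunter D2 beta-arrestin cells (2,100/well) attached overnight, then compound-stimulated 90 min at 37 C in HBSS/10 mM HEPES/0.1% Tween-20 buffer; beta-galactosidase complementation read by luminescence after 1 h at ambient temperature. Dopamine 57 uM final (EC100) as control.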
# D2 PAM-1 = positive allosteric modulators of human D2 dopamine receptor; hit rate 0.23% among 360,000; potentiation, % (test concentration not listed); DiscoveRx D2 beta-arrestin cells, luminescence, 90 min; 100% = 57 uM dopamine signal; in the data active = potentiation above about 50%; inconclusive = mostly about 30% to 49%
#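 PathHunter D2 cells, attached overnight at 37 deg C, received compound in DMSO plus dopamine at EC20 (50 nM final) for 90 min at 37 deg C. Beta-arrestin recruitment was read as luminescence after 1 h with detection reagent at ambient temperature.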
# D2 PAM-2 = D2 dopamine receptor (human) potentiation; P14416; HEK293 T-REx D2, calcium flux, EC20 dopamine potentiation; potentiation, % at 10 µM; hit rate 0.34% among 340,000; AID 485347;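 active = potentiation over 3 SD above the plate norm, cut at about 30% in these data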; also: 0% is about no effect
#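 Tetracycline-induced Hek293 Trex D2 cells, force-coupled to calcium, loaded with no-wash calcium dye. Compound added with 180 s kinetic read for agonism, then EC20 dopamine and a further 180 s read for potentiation.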
# B2AR arrestin = recruits beta-arrestin to the human beta2-adrenergic receptor. beta-arrestin recruitment to beta2AR, cell-based reporter. Potency, µM (top dose mostly 46.1 µM), for the others: at the top dose activation, usual class: activators. P07550. AID 492947. hit rate 0.02% among 330,000; active = well fitted activation curve with a large enough effect; inconclusive = small, poorly fitted or top-dose-only effect;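 also: potency is read from the fitted curve at half-maximal effect; 0% = DMSO controls and full agonism = EC100 isoproterenol or metaproterenol; nearly all actives have a fitted effect of over 65% in size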
# Target sequence (P07550 whole entry, looked up): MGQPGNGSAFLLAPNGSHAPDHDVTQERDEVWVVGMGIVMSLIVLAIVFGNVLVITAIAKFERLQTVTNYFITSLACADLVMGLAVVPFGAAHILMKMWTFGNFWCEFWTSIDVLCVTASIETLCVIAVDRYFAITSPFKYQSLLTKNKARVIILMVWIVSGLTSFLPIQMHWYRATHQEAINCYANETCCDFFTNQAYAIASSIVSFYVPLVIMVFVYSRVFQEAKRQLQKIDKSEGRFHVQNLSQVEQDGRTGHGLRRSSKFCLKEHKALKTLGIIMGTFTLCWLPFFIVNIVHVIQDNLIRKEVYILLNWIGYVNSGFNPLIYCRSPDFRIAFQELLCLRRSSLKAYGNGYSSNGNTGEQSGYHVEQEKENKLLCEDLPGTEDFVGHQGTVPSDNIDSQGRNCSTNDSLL
# D2 ag-2 = agonists of human D2 dopamine receptor. AID 485358. P14416. hit rate 0.53% among 340,000. HEK293 T-REx D2 cells, calcium flux agonist mode. activation, % at 2 µM;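 active = activation over 3 SD above normal in the single-dose calcium agonist read, cut at about 30% in these data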; also: 0% is about no effect
#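 Calcium-flux readout, 1 cycle/sec over 180 s following compound pin transfer, in inducible HEK293 Trex D2 cells (force-coupled); dopamine controls included. Positive calcium responses during this window marked compounds as potential agonists.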
# D2 antag = antagonists of human D2 dopamine receptor; inhibition, % at 10 µM; hit rate 2% among 340,000; HEK293 TREx D2 cells, calcium flux, dopamine EC80; in the data active = inhibition above about 30%; inactive = below that, where a call was filed; also: 0% is about no effect
#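 Dopamine at EC80 is the agonist stimulus; test compounds precede it by 180 s. Calcium flux read kinetically in a force-coupled, inducible HEK293 T-REx D2 cell line.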
# * marks the source's active call; other numbers are inactive results; u = inconclusive; x = no result shown. Most compounds without a hit are left out; they make up all but 2.4% or so of the library.
SMILES,D2 ag-1,D2 PAM-1,D2 PAM-2,B2AR arrestin,D2 ag-2,D2 antag
O=C(Nc1nccs1)C1CCCN(S(=O)(=O)c2cccc3cccnc23)C1 (stereo not drawn),-2,1,4,0%,0,39*
COc1ccc2c(C(=O)c3ccc(C)cc3)n(Cc3ccc(C(N)=O)cc3)[n+]([O-])c2c1,1,-9,21,0%,-2,60*
c1ccc(CNc2ncn[nH]2)cc1,-7,-11,x,x,x,x
Nc1nc(Nc2ccccc2F)nc(N2CCCC2)c1[N+](=O)[O-],-2,0,7,0%,0,-7
COc1ccc(Cl)c2c1[nH]c1nc(SCc3ccccn3)nnc12,1,-17,-10,6%,-1,43*
CCN(CC(=O)Nc1cc(Cl)ccc1C)C(=O)Cc1sc(C)nc1-c1ccc(F)cc1,-5,-2,-42,0%,0,75*
Cc1cc(-c2ccccc2)nc(N/N=C/c2ccccc2)n1,-4,-7,x,-1%,x,x
CCN(CCCNC(=O)c1nn(-c2ccc(OC)c(Cl)c2)c(=O)c2c1c1ccccc1n2C)c1cccc(C)c1,x,x,-1,x,0,x
Cc1cccc(C(=O)OCC(=O)NCCN2C(=O)CSC2=O)c1[N+](=O)[O-],-4,-4,x,-1%,x,x
O=Cc1ccc(-n2nncc2-c2ccc([N+](=O)[O-])cc2)cc1,-1,6,7,0%,1,3
C[C@@H](C(=O)NCc1ccccn1)[C@@H]1C[C@@]1(C)[C@@H](NC(=O)OCc1ccccc1)c1ccccc1,0,-5,2,-1%,-2,1
CC1CCc2cc(F)ccc2N1S(=O)(=O)c1ccc(F)cc1 (stereo not drawn),6,0,3,0%,1,6
CCC(=O)NC(c1cccs1)c1ccc2cccnc2c1O (stereo not drawn),7,10,5,13µM*,1,-28
COc1ccc2c(C)cc(SCC(=O)Nc3cccnc3Cl)nc2c1,-5,-9,0,0%,0,4
COc1ccc(OCCOCCN2CCc3ccccc3C2)cc1,-2,-52,x,0%,x,x
O=C1/C(=C/c2cccc(Cl)c2)SC(=S)N1CCC(=O)N1CCCCC1CCO (stereo not drawn),6,-11,-13,0%,1,17
Cc1nnc(SCc2cc(=O)[nH]c(=S)[nH]2)s1,4,-9,1,0%,0,12
O=C(Cc1ccccc1)NC1CCN(Cc2ccccc2)CC1,-12,-20,-27,0%,1,36*
Cc1ccc2oc(-c3cc(NC(=O)c4ncn[nH]4)ccc3O)nc2c1,-1,3,31*,0%,1,13
Cc1ccc(C)c(OCCC(=O)NNC(=O)c2ccccc2)c1,1,-8,-4,0%,1,-29
Cc1ccc(Oc2nc(-c3ccccc3)ncc2S(=O)(=O)c2ccc(C)cc2)cc1,0,0,2,-1%,-1,40*
Nc1nc(SCC(=O)Nc2ccc(Cl)cc2)[nH]c(=O)c1-c1ccccc1,-2,-29,-22,0%,-1,36*
O=[N+]([O-])c1cccc(-c2ccc(C(=S)N3CCOCC3)o2)c1,1,6,-1,0%,0,61*
CN(C(=O)N1CCN(c2ccccn2)CC1)c1ccccc1,1,8,-12,0%,0,39*
N#CCCN1CCN(Cc2cc(-c3ccccc3)ccc2O)CC1,-1,-10,-30,0%,0,65*
Cc1ccc(NS(=O)(=O)c2coc(C(N)=O)c2)cc1F,-5,-2,8,0%,1,5
OCCNc1nc(SCc2ccccc2)nc2sc3c(c12)CCC3,-4,-34,11,5%,-1,-2
CC(CN(C)C)CN1c2ccccc2CCc2ccccc21 (stereo not drawn),-8,-5,-24,0%,4,73*
COc1ccc(C(=O)Nc2ccc([N+](=O)[O-])cn2)cc1OC,0,-27,-20,0%,0,17
O=C(Nc1ccc2c(c1)OCO2)c1cc2ncc(Br)cn2n1,1,17,x,0%,x,x
